Results filed as inconclusive are left out. Activity calls are given as the source filed them. Unless noted, the call rests on the fitted dose curve.
Assays:
[1] = Nuclear factor erythroid 2-related factor 2/antioxidant responsive element (Nrf2/ARE) small molecule agonists: qHTS cell viability counter screen in human keratinocytes (AID 1919968; active means well fitted curve in the direction sought with a large enough effect in the repeat runs; an effect the other way counts as inactive or inconclusive; further: nearly all actives have a fitted effect of over 55% in size)
Procedure, shortened: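 After a 5 h attachment period, ARE-reporter keratinocytes were dosed with compounds in DMSO and then cultured 23 h at 37 C. Cell viability came from CellTiter-Fluor signal read after a further 1 h.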

[2] = Nuclear factor erythroid 2-related factor 2/antioxidant responsive element (Nrf2/ARE) small molecule agonists: luciferase reporter gene qHTS assay in human keratinocytes (AID 1919969); further: nearly all actives have a fitted effect of over 35% in size; further: potency means the concentration at half of the fitted maximal effect
[3] = target: Gonadotropin-releasing hormone receptor (Homo sapiens) (UniProt P30968); assay: Human gonadotropin-releasing hormone receptor (GnRHR) small molecule agonists, calcium flux assay in GnRHR-HEK293 cells (AID 1920063); further: nearly all actives have a fitted effect of over 35% in size
Procedure, shortened: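 We seeded human GnRHR-expressing HEK293 cells for 18 hours, loaded them with calcium dye for an hour at 37 C, added test compounds, and recorded fluorescence intensity kinetically for three minutes.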

[4] = target: KiSS-1 receptor (Homo sapiens) (UniProt Q969F8); assay: Human kisspeptin (KISS1R) small molecule agonists, calcium flux assay in KISS1R-HEK293 cells (AID 1920064; active means well fitted curve in the direction sought with a large enough effect in the repeat runs; an effect the other way counts as inactive or inconclusive)
Procedure, shortened: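 Kinetic calcium assay, 1 s sampling over 3 min at Ex/Em 480/540, in HEK293 cells engineered with human KISS1R; compounds delivered in DMSO after 1 h dye loading.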

[5] = G protein-coupled receptor (GPCR) small molecule agonists, calcium flux assay: HEK293 wild type cell line counter screen (AID 1920065)
Procedure, shortened: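 Calcium-sensitive dye, loaded 1 h at 37 C into cells cultured 18 h, reports compound-evoked calcium release as fluorescence (Ex/Em 480/540), measured over 3 min. Agonist mode; 15-point titrations, triplicate.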

[6] = p53 small molecule agonists, cell-based qHTS assay with human liver microsomes: qHTS cell viability counter screen (AID 1963579); further: nearly all actives have a fitted effect of over 45% in size
Procedure, shortened: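 p53RE-bla cells, 4,000/well, dosed 5 hours after plating, with human liver microsomes (0.5 mg/mL final) plus NADPH (0.5 mg/mL final), 16 hours at 37 C. Viability read as CellTiter-Glo luminescence after 30 min at room temperature.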

[7] = p53 small molecule agonists, cell-based qHTS assay with rat liver microsomes: qHTS cell viability counter screen (AID 1963580); further: nearly all actives have a fitted effect of over 45% in size
Procedure, shortened: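 Intracellular ATP, by CellTiter-Glo luminescence, defines viability. HCT-116 p53RE-bla cells, 4,000 per well, were compound-treated in the presence of rat liver microsomes and NADPH for 16 h at 37 C.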

[8] = p53 small molecule agonists, cell-based qHTS assay: qHTS cell viability counter screen (AID 1963581); further: nearly all actives have a fitted effect of over 45% in size
Procedure, shortened: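 Following 5 h attachment, HCT-116 p53RE-bla cells took up compound for 16 h at 37 C; the reporter was read with B/G FRET substrate (2 h RT), and viability then via CellTiter-Glo ATP luminescence.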

[9] = target: 5-hydroxytryptamine receptor 2A (Homo sapiens) (UniProt P28223); assay: 5-hydroxytryptamine receptor 2A (HTR2A) small molecule antagonists, cell-based qHTS assay (AID 1963586); further: nearly all actives have a fitted effect of over 45% in size
Procedure, shortened: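 Antagonist-mode intracellular calcium assay: DOI (4 nM) added after 5 min compound pre-incubation at room temperature to dye-loaded HTR2A-CHO cells. Fluorescence followed for 3 min, sampled every second.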

[10] = target: 5-hydroxytryptamine receptor 2A (Homo sapiens) (UniProt P28223); assay: 5-hydroxytryptamine receptor 2A (HTR2A) small molecule agonists, cell-based qHTS assay (AID 1963587); further: nearly all actives have a fitted effect of over 30% in size
Procedure, shortened: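 Kinetic calcium-flux fluorescence (2 min, 1 sec intervals) after compound addition in agonist mode. HTR2A-CHO cells were cultured 18 h, then dye-loaded 1 h at 37 C.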

[11] = target: Muscarinic acetylcholine receptor M1 (Homo sapiens) (UniProt P11229); assay: Cholinergic receptor muscarinic 1 (CHRM1) small molecule antagonists, cell-based qHTS assay (AID 1963588); further: nearly all actives have a fitted effect of over 40% in size
Procedure, shortened: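 CHRM1-CHO calcium-flux assay, antagonist mode. Cells were seeded 18 h, dye-loaded 1 h at 37 C and given compound for 5 min at RT, then acetylcholine was added at 50nM. FDSS fluorescence was read 3 min; 15 concentrations, three runs.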

[12] = target: Muscarinic acetylcholine receptor M1 (Homo sapiens) (UniProt P11229); assay: Cholinergic receptor muscarinic 1 (CHRM1) small molecule agonists, cell-based qHTS assay (AID 1963589); further: nearly all actives have a fitted effect of over 35% in size
Procedure, shortened: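 Measures agonist-induced intracellular calcium rise. Stable human CHRM1 CHO line, 1 h dye load at 37 C, compounds from DMSO, kinetic fluorescence read.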

[13] = cAMP Responsive Elements (CRE) small molecule agonists, cell-based qHTS assay (AID 1963590)
Procedure, shortened: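 A CRE-responsive beta-lactamase reporter in HEK 293T cells was used. Treatment ran 3 h at 37 C; detection used LiveBLAzer B/G FRET substrate for 2 h at room temperature.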

[14] = cAMP Responsive Elements (CRE) small molecule antagonists, cell-based qHTS assay (AID 1963591; active means well fitted inhibition curve with a large enough effect in the signal ratio in the repeat runs, not every such curve was filed as active; the % refers to the signal ratio)
Procedure, shortened: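 HEK293T cells carrying a CRE-driven beta-lactamase reporter receive compound and NKH477 (0.25 uM final) for 3 h. Fluorescence from LiveBLAzer B/G FRET substrate is read after 2 h at room temperature.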

[15] = target: Beta-2 adrenergic receptor (Homo sapiens) (UniProt P07550); assay: Adrenergic beta2 receptor (ADRB2) small molecule antagonists, cell-based qHTS assay (AID 1963592); further: series mostly up to about 92 µM; nearly all actives have a fitted effect of over 50% in size
Procedure, shortened: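 Cells (CHO, stable ADRB2 overexpression) incubated 18-20hr at 37C; compounds added from DMSO; agonist mix (1nM isoproterenol, 100uM IBMX, 25uM Ro-20-1724) added; 0.5hr RT; d2-cAMP and anti-cAMP-cryptate added; 1hr RT; 665/615 nm read.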

[16] = target: D(2) dopamine receptor (Homo sapiens) (UniProt P14416); assay: Dopamine D2 receptor (DRD2) small molecule agonists, cell-based qHTS assay (AID 1963594); further: nearly all actives have a fitted effect of over 35% in size
Procedure, shortened: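 cAMP accumulation in DRD2-HEK293 cells measured by HTRF after 1 h detection; compounds added 10 min before NKH477 (200nM […]) forskolin-analogue stimulation, 30 min at room temperature, with Ro20-1724 present at 0.1 mM final.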

[17] = target: Beta-2 adrenergic receptor (Homo sapiens) (UniProt P07550); assay: Adrenergic beta2 receptor (ADRB2) small molecule agonists, cell-based qHTS assay (AID 1963593);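 further: CHO cells stably overexpressing human ADRB2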
Procedure, shortened: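 CHO cells stably over-expressing ADRB2 were plated overnight at 37C, then dosed with compounds plus a stimulation mix containing 100uM IBMX and 25uM Ro-20-1724 for 0.5hr at room temperature. cAMP was measured by HTRF competition, 1hr.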

[18] = target: D(2) dopamine receptor (Homo sapiens) (UniProt P14416); assay: Dopamine D2 receptor (DRD2) small molecule antagonists, cell-based qHTS assay (AID 1963595; active means well fitted inhibition curve with a large enough effect in the signal ratio in the repeat runs, with a control signal flat; the % refers to the signal ratio)
Procedure, shortened: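 Human DRD2 antagonist qHTS measuring cAMP by HTRF. The cells are exposed to compound for 10 min, then to NKH477 (200 nM) and quinpirole (12 nM) for 30 min at RT, with Ro20-1724 (0.1 mM) present throughout.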

Measured: Potency

Sequence of 5-hydroxytryptamine receptor 2A (Homo sapiens) (P28223 whole entry, looked up): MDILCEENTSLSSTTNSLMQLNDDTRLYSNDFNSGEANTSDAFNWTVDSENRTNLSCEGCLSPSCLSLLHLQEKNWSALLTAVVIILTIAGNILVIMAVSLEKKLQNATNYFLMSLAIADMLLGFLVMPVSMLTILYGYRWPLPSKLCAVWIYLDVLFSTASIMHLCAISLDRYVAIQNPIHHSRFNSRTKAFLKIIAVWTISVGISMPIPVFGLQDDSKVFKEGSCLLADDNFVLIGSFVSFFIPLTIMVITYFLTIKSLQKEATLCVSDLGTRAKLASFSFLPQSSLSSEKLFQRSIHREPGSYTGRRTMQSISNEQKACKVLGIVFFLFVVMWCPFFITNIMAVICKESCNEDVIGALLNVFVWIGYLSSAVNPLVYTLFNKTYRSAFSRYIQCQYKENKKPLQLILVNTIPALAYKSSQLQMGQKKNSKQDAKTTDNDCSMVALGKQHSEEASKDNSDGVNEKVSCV
Sequence of Muscarinic acetylcholine receptor M1 (Homo sapiens) (P11229 whole entry, looked up): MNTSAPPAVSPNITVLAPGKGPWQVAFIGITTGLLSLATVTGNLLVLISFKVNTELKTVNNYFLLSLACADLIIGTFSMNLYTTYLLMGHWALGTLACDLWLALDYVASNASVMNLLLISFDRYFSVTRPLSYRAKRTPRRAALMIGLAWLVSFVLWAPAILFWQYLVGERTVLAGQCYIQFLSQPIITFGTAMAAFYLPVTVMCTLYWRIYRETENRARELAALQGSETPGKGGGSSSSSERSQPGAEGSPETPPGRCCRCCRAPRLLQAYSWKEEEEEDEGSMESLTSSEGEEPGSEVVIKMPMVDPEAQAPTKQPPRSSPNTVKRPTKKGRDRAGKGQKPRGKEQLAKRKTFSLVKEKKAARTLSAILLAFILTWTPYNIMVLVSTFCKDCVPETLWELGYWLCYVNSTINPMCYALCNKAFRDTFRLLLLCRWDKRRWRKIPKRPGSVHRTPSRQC
Sequence of Gonadotropin-releasing hormone receptor (Homo sapiens) (P30968 whole entry, looked up): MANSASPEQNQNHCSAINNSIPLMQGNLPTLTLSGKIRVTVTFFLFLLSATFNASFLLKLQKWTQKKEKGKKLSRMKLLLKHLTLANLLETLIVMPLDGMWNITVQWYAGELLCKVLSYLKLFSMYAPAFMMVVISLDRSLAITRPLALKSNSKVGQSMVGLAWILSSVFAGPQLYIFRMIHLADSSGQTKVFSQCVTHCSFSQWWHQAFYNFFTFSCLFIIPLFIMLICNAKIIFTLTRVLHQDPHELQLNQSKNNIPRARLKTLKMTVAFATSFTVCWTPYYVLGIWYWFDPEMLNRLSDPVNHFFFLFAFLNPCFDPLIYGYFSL
Sequence of KiSS-1 receptor (Homo sapiens) (Q969F8 whole entry, looked up): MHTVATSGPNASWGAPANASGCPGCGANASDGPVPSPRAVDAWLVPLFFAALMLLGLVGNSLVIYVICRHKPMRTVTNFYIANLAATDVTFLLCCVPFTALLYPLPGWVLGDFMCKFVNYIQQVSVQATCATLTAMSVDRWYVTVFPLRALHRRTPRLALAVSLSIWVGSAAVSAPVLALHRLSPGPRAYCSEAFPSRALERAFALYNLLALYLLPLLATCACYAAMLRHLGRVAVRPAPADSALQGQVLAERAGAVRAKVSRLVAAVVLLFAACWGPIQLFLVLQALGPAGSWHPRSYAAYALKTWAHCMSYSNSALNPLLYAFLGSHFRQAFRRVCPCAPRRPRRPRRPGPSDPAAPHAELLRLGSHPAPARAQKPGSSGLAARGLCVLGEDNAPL
Sequence of Beta-2 adrenergic receptor (Homo sapiens) (P07550 whole entry, looked up): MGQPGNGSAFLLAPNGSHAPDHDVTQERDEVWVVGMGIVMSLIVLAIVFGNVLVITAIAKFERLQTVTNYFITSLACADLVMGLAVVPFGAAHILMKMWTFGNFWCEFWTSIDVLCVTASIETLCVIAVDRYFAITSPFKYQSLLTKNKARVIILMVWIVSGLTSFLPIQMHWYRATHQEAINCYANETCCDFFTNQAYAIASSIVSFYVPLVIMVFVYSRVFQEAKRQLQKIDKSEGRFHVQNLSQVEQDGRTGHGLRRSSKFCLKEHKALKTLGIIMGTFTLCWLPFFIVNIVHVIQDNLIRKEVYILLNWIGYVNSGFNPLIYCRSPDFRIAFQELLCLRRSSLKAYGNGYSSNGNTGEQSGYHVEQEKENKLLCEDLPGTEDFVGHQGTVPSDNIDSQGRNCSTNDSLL
Sequence of D(2) dopamine receptor (Homo sapiens) (P14416 whole entry, looked up): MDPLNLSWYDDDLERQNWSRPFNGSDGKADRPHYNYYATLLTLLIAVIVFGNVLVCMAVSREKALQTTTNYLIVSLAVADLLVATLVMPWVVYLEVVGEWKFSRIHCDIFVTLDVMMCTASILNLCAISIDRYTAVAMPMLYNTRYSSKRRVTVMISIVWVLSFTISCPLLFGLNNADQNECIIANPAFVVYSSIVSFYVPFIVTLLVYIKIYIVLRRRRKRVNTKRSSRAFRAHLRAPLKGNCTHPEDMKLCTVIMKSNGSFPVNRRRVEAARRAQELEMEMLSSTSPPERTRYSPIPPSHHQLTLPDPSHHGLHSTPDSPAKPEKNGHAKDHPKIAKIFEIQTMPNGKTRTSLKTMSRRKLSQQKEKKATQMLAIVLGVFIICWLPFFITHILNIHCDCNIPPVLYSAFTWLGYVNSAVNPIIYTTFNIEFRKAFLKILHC

C=CCCCCCCCCOC(C)=O
not listed: [17] | [18]
inactive: all other assays above

CN(C)C(=O)COC(=O)Cc1ccc(OC(=O)c2ccc(N=C(N)N)cc2)cc1
not listed: [16]
inactive: all other assays above

Cc1c(Cl)cccc1Cl
not listed: [18]
inactive: all other assays above

CC1(C)SC(C)(C)SC(C)(C)S1
inactive: all assays above

CC(=O)OCC1=C(C(=O)O)N2C(=O)[C@@H](NC(=O)CSc3ccncc3)[C@H]2SC1
inactive: all assays above

c1ccc(CN(Cc2ccccc2)Cc2ccccc2)cc1
active: [2] 54.4 µM
inactive: all other assays above

CCN[C@H]1C[C@H](C)S(=O)(=O)c2sc(S(N)(=O)=O)cc21
inactive: all assays above

Nc1ncn([C@H]2C[C@H](O)[C@@H](CO)O2)c(=O)n1
not listed: [18]
inactive: all other assays above

CC(CCc1ccc2c(c1)OCO2)NN (centres undefined)
inactive: all assays above

CC(CO)(CO)[N+](=O)[O-]
not listed: [16]
inactive: all other assays above

O/N=C/C=N/O
not listed: [18]
inactive: all other assays above

CC1=C(C(=O)O)N2C(=O)[C@@H](NC(=O)[C@H](N)C3=CCC=CC3)[C@H]2SC1
inactive: all assays above

O=C1c2ccccc2C(=O)c2cc(S(=O)(=O)O)ccc21
inactive: all assays above

CC(C)Cn1cnc2c1c(=O)n(C)c(=O)n2C
not listed: [16]
inactive: all other assays above
